Reference: PMC5700166

biological target: T1, GST-Dm-Relish (Drosophila melanogaster, UniProt Q94527 99-473); test: protein-binding microarray (PBM); PBM: ~300 nM protein, 6 mM HEPES pH 7.8, 80 mM KCl, 0.5 mM EDTA, 0.5 mM EGTA, 6% glycerol, 35 ng/ul poly-dIdC, 1% milk, 1 h, room temperature; Ap Aiptasia and Nv Nematostella (sea anemones) / Co Capsaspora / Aq Amphimedon (sponge) / Dm Drosophila / Hu human; RHD is the Rel homology domain; high values mean tight binding; details: dsDNA, one strand shown
T1 sequence: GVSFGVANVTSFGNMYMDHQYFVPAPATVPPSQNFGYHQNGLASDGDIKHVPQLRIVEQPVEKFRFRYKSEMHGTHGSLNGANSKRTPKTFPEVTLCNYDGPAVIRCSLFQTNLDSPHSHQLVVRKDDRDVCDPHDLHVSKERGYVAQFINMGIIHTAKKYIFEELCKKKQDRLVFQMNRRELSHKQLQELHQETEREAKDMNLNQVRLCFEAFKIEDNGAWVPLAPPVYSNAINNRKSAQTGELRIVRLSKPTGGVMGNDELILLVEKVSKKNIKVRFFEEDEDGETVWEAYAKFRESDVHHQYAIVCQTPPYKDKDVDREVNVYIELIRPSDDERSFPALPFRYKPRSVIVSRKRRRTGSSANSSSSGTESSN

| Sequence | binding signal |
| --- | --- |
| CCGATTAACATCAGGGGAGTAAATGATGTTAATCGGGTCTTGATTCGCTTGACGCTGCTG | 1.91 z-score |
| CCGATTAACATCAAATTTCCCGCTGATGTTAATCGGGTCTTGATTCGCTTGACGCTGCTG | 2.88 z-score |
| CCGATTAACATCAGGAGAACCCCTGATGTTAATCGGGTCTTGATTCGCTTGACGCTGCTG | 3.65 z-score |
| CCGATTAACATCAGGGGAGTTAATGATGTTAATCGGGTCTTGATTCGCTTGACGCTGCTG | 3.14 z-score |
| CCGATTAACATCAACATCCCCCCTGATGTTAATCGGGTCTTGATTCGCTTGACGCTGCTG | 5.72 z-score |
| CCGATTAACATCAGGCCGTCCCCTGATGTTAATCGGGTCTTGATTCGCTTGACGCTGCTG | 5.02 z-score |
| CCGATTAACATCACATATTTCCCTGATGTTAATCGGGTCTTGATTCGCTTGACGCTGCTG | 1.93 z-score |
| CCGATTAACATCACTTGGGAAACTGATGTTAATCGGGTCTTGATTCGCTTGACGCTGCTG | 1.01 z-score |
| CCGATTAACATCACGGGAAACCCTGATGTTAATCGGGTCTTGATTCGCTTGACGCTGCTG | 7.56 z-score |
| CCGATTAACATCAGGGTATTCCATGATGTTAATCGGGTCTTGATTCGCTTGACGCTGCTG | 5.81 z-score |
| CCGATTAACATCACAGGGAATTCTGATGTTAATCGGGTCTTGATTCGCTTGACGCTGCTG | 3.71 z-score |
| CCGATTAACATCAGGGGGAGAGATGATGTTAATCGGGTCTTGATTCGCTTGACGCTGCTG | 1.45 z-score |

biological target: T2, GST-Aq-NF-kB (Amphimedon queenslandica, UniProt A9Y5G7 2-389); test: as above; details: dsDNA, one strand shown
T2 sequence: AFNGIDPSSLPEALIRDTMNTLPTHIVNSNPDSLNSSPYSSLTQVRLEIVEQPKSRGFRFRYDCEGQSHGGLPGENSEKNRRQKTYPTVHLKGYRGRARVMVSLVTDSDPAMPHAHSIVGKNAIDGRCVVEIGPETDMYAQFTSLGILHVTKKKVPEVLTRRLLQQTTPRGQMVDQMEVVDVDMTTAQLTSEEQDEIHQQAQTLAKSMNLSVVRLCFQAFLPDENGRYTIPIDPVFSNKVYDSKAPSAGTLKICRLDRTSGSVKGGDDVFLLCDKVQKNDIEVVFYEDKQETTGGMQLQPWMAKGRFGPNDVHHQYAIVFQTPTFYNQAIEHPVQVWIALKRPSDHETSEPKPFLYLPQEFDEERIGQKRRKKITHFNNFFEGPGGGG

| Sequence | binding signal |
| --- | --- |
| CCGATTAACATCAAATAGGGAATTGATGTTAATCGGGTCTTGATTCGCTTGACGCTGCTG | 3.5 z-score |
| CCGATTAACATCACGTTATTCCCTGATGTTAATCGGGTCTTGATTCGCTTGACGCTGCTG | 2.9 z-score |
| CCGATTAACATCAAGGGATTTTCTGATGTTAATCGGGTCTTGATTCGCTTGACGCTGCTG | 6.65 z-score |
| CCGATTAACATCAGGAGTTACCCTGATGTTAATCGGGTCTTGATTCGCTTGACGCTGCTG | 6.71 z-score |
| CCGATTAACATCAGGGATTTCTATGATGTTAATCGGGTCTTGATTCGCTTGACGCTGCTG | 4 z-score |
| CCGATTAACATCAGGGAACAACCTGATGTTAATCGGGTCTTGATTCGCTTGACGCTGCTG | 4.61 z-score |
| CCGATTAACATCAGAATGCCCCCTGATGTTAATCGGGTCTTGATTCGCTTGACGCTGCTG | 5.26 z-score |
| CCGATTAACATCAACTAATTCCCTGATGTTAATCGGGTCTTGATTCGCTTGACGCTGCTG | 3.44 z-score |
| CCGATTAACATCAGGGAGCCCCCTGATGTTAATCGGGTCTTGATTCGCTTGACGCTGCTG | 7.55 z-score |
| CCGATTAACATCACCCGGGAAAATGATGTTAATCGGGTCTTGATTCGCTTGACGCTGCTG | 2.6 z-score |
| CCGATTAACATCAGGGGGATGGATGATGTTAATCGGGTCTTGATTCGCTTGACGCTGCTG | 3.5 z-score |
| CCGATTAACATCAGACTTCCCCATGATGTTAATCGGGTCTTGATTCGCTTGACGCTGCTG | 4.9 z-score |
| CCGATTAACATCAGGGAATGTACTGATGTTAATCGGGTCTTGATTCGCTTGACGCTGCTG | 4.86 z-score |
| CCGATTAACATCACACATTTCCCTGATGTTAATCGGGTCTTGATTCGCTTGACGCTGCTG | 3.88 z-score |
| CCGATTAACATCAACCACCCCCCTGATGTTAATCGGGTCTTGATTCGCTTGACGCTGCTG | 3.9 z-score |
| CCGATTAACATCAGGGATTCCCATGATGTTAATCGGGTCTTGATTCGCTTGACGCTGCTG | 6.04 z-score |
| CCGATTAACATCAATTCCCAAGGTGATGTTAATCGGGTCTTGATTCGCTTGACGCTGCTG | 1.55 z-score |
| CCGATTAACATCAGAATTACCCATGATGTTAATCGGGTCTTGATTCGCTTGACGCTGCTG | 3.58 z-score |
| CCGATTAACATCAGGGGTTTACCTGATGTTAATCGGGTCTTGATTCGCTTGACGCTGCTG | 6.9 z-score |
| CCGATTAACATCAGACAATTCCCTGATGTTAATCGGGTCTTGATTCGCTTGACGCTGCTG | 4.77 z-score |
| CCGATTAACATCACCCATCCCCCTGATGTTAATCGGGTCTTGATTCGCTTGACGCTGCTG | 3.73 z-score |
| CCGATTAACATCACTTCCCCCCATGATGTTAATCGGGTCTTGATTCGCTTGACGCTGCTG | 3.86 z-score |
| CCGATTAACATCATCCCCGTGTCTGATGTTAATCGGGTCTTGATTCGCTTGACGCTGCTG | 3.87 z-score |
| CCGATTAACATCAGGGAATGCACTGATGTTAATCGGGTCTTGATTCGCTTGACGCTGCTG | 4.84 z-score |
| CCGATTAACATCAATTTTCCCAATGATGTTAATCGGGTCTTGATTCGCTTGACGCTGCTG | 2.61 z-score |
